HepG2 viability: kills HepG2 cells in TGF-b inhibitor counter-screen; HepG2 CAGA-GFP viability, ATP luminescence, 18 h; Potency, µM (highest dose often 46.1 µM), inactives show top-dose activity change, negative = cytotoxicity, most hits filed as cytotoxic; 0.76% of 410,000 active
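HepG2 CAGA-GFP cells (1000/well, DMEM with 1% FBS) received compound, then TGF-beta at 500 pg/mL final, and were incubated 18 hours at 37 degrees C. Viability was read by CellTiter-Glo luminescence. Media-only wells were set as complete cell-killing and DMSO as no toxicity.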
TGFb inhibitor: blocks TGF-b signaling | HepG2 CAGA-GFP TGF-b/SMAD3 reporter, GFP fluorescence, 18 h; TGF-beta stimulated, 500 pg/mL final | Potency, µM (top dose mostly 46.1 µM), for the others: at the top dose activity, negative = inhibition, usual class: inhibitors | 1.2% of 410,000 active; note: % is set by controls: 0 for no effect and ±100 for the full control effect; nearly all actives have a fitted effect of over 65% in size
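GFP signal (ex488/em500-530) from TGF-beta-stimulated HEPG2 CAGA-GFP cells, 500 pg/mL final, 18 h at 37 degrees C in DMEM plus 1% FBS, normalized to unstimulated and DMSO-stimulated controls.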
DT40 TDP1 CPT: DT40-hTDP1 cell growth loss with CPT. chicken DT40 Tdp1-/-;hTDP1 cells + 20 nM CPT, ATP luminescence, 48 h. Potency, µM (doses to about 46.2 µM), inactives show top-dose activity change, negative = growth inhibition, most hits filed as inhibitors. 12% of 420,000 active. AID 686979; note: % is set by controls: 0 for no effect and ±100 for the full control effect; nearly all actives have a fitted effect of over 55% in size
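Cell growth measured by CellTiter-Glo luminescence after a minimum 48 h, 37 C compound exposure with 20 nM CPT in Tdp1-knockout DT40 cells stably expressing hTDP1, seeded 400/well; qHTS titration format.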
S2 tox: cell viability loss in ATXN counter-screen; Potency, µM (titrated, usually from 56.7 µM), most hits filed as cytotoxic; 0.49% of 400,000 active; S2 cells (HEK-293 line with an ATXN2-luciferase reporter) viability, CellTiter-Fluor protease fluorescence, 24 h; AID 651635; note: nearly all actives have a fitted effect of over 40% in size
DT40 TDP1 no CPT: qHTS for Inhibitors of human tyrosyl-DNA phosphodiesterase 1 (TDP1): qHTS in cells in absence of CPT | DT40 Tdp1-/- hTDP1 cells, no CPT, ATP luminescence, 48 h | Potency, µM (top dose mostly 46.2 µM), for inactives: at the highest dose activity change, negative = growth inhibition, usual class: inhibitors | 15% of 420,000 active | AID 686978, 2013; note: % is set by controls: 0 for no effect and ±100 for the full control effect; nearly all actives have a fitted effect of over 55% in size
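Growth of hTDP1-complemented DT40 Tdp1-knockout cells is measured by ATP luminescence after at least 48 hr compound exposure at 37 °C, with DMSO substituting for the 20 nM CPT used in the parallel screen.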
ATXN2 expr inh: reduces ATXN2 reporter expression in HEK-293 cells; HEK-293 ATXN2-luciferase reporter, luminescence, 24 h; Potency, µM (highest dose often 57 µM), without a hit: at the highest dose activity change, negative = inhibition, actives largely listed as inhibitors; AID 1745845; 0.72% of 360,000 active; note: % is set by controls: 0 for no effect and ±100 for the full control effect; nearly all actives have a fitted effect of over 55% in size
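ATXN2-luciferase reporter cells (luciferase flanked by upstream and downstream ATXN2 gene portions) were treated 24 h at 37 °C with compounds at up to 57 uM. SteadyGlo luminescence gave expression; GF-AFC fluorescence gave viability.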
The depositor's hits bear a star; i = inactive; ? = inconclusive; nt = no result shown; [ ] = another dose, or the depositor's remark. In the library only some 17% were active in any assay of this set; here they are far more common. Calls come from the whole dose curve; as a rule, active = well fitted curve in the direction sought with a large enough effect; inconclusive = small, poorly fitted or top-dose-only effect, or another doubt; inactive = no such curve, though single readings can be large; an effect the other way counts as inactive or inconclusive. Potency is the fitted concentration of half-maximal effect.

SMILES | HepG2 viability | TGFb inhibitor | DT40 TDP1 CPT | S2 tox | DT40 TDP1 no CPT | ATXN2 expr inh
COc1ccc(NC(=O)[C@@H]2CC=C[C@@H]3CCN(C4CC4)C(=O)[C@@H]32)cc1 | -35% | 22% | -6% | nt | 0% | nt
O=C(CCSCc1cccc(F)c1)NCc1ccc(F)cc1 | -14% | -5% | ? | i | 18µM* | nt
O=C(C=CC#Cc1cccc(NS(=O)(=O)c2ccccc2)c1)NO | nt | nt | nt | nt | nt | -55%
Cn1c(-c2c(N)n(CCc3ccccc3)c3nc4ccccc4nc23)nc2ccccc21 | -40% | -3% | 26µM* | nt | 21µM* | -15%
COc1cc(Cl)c(C)cc1NC(=O)C1CCCN(c2ncnc3onc(-c4ccc(F)cc4)c23)C1 (stereo not drawn) | -6% | ? | 15µM* | i | 8.2µM* | 2%
Cn1c(=O)c(-c2ccc(Cl)cc2)nc2cnc(Nc3ccccc3)nc21 | nt | nt | 6% | nt | 13% | nt
Cc1nc2c(cc1C(=O)N/N=C/c1ccc([N+](=O)[O-])cc1)c(=O)n(C)c(=O)n2C | -8% | -4% | -22% | i | -23% | -1%
CCOC(=O)C1=CN(C)C=C(C(=O)OCC)C1c1ccsc1 | -26% | -12% | -25% | nt | -13% | nt
O=C(c1ccc2c(c1)OCCO2)N1CCN(c2nc(-c3cccs3)nc3ccccc23)CC1 | nt | nt | 11µM* | nt | 11µM* | nt
CCCS(=O)(=O)N1CCN(Cc2ccc(OCc3ccccc3)c(OC)c2)CC1 | -20% | -19% | ? | i | ? | -11%
Cc1cccc(Cn2c(SCc3ccc(C(=O)NC4CCCC4)cc3)nc3ccncc32)c1 | -32% | ? | ? | i | ? | 2%
CCOC(=O)C(=CNNc1c(C)csc1C(=O)OC)C(=O)OCC | 2% | ? | ? | i | 15µM* | -24%
O=C(N/N=C/c1ccccn1)c1ccc(N/N=C/c2ccccn2)cc1 | -3% | 2% | 1% | i | 1% | 12%
O=C(COC(=O)c1ccco1)c1ccccc1 | -10% | 2% | -19% | i | 4% | 2%
COc1ccc(C(=O)N2CCN(C(=O)c3cc(OC)c(OC)c(OC)c3)CC2)cc1 | -2% | 1% | 11% | i | -4% | -17%
C=CCC(CC=C)(CNC(=O)C(=O)Nc1ccc(C)cc1)c1ccccc1 | 4% | 7% | -23% | nt | -22% | nt
Cc1cccc(N2CCN(C(=O)c3ccncc3)CC2)c1C | 3% | 0% | 21µM* | ? | 21µM* | 43%
COc1cc2c(=O)c(C(=O)c3ccc(C)c(C)c3)cn(Cc3ccc(F)cc3)c2cc1OC | 2% | 22% | 10µM* | ? | 18µM* | 8%
CCOc1ccccc1-c1noc(CSc2nnc(-c3ccccc3)n2-c2ccc(F)cc2)n1 | -8% | -1% | 12µM* | i | 13µM* | -6%
O=C(Nc1ccc(NC(=O)C23CC4CC(CC(C4)C2)C3)cc1)c1cc(F)c(F)cc1Cl | 16% | -17% | ? | i | 13µM* | 7%[11.3 µM]
Cn1c(-c2c(N)n(CCCc3ccccc3)c3nc4ccccc4nc23)nc2ccccc21 | -14% | ? | ? | nt | ? | -21%
COc1ccc(CCNc2ncnc3c2nnn3C)cc1OC | -1% | -7% | ? | nt | ? | nt
COc1ccc(OC)c(NC(=O)N2CCC3(CC2)Oc2ccccc2C(=O)N3Cc2ccccc2F)c1 | -23% | nt | ? | nt | 15µM* | nt
CCCSC(=S)c1c(C)[nH]n(-c2ccccc2)c1=O | -57% | 0% | 21µM* | nt | 16µM* | 25µM*
Cc1ccc(CNC(=O)CNC(=S)N(Cc2ccccc2)Cc2cccnc2)cc1 | -7% | -9% | ? | i | 26µM* | -9%
SMILES | HepG2 viability | TGFb inhibitor | DT40 TDP1 CPT | S2 tox | DT40 TDP1 no CPT | ATXN2 expr inh
CCCCOCCCNC(=O)C[C@@H]1C[C@@]2(C(=O)OCC)CCCC=C2N(Cc2ccco2)C1=O | nt | nt | -15% | i | ? | -1%
Cc1ccc(NC(=O)c2cc(-c3cc(F)ccc3OCC3CCCO3)n[nH]2)cc1NS(C)(=O)=O (stereo not drawn) | -31% | 0% | 15µM* | ? | 15µM* | ?
CCCCNC(=O)C1CCC(Cn2c(=O)c3sccc3n(CC(=O)Nc3ccccc3)c2=O)CC1 (stereo not drawn) | 10% | 2% | 15µM* | i | ? | 13%
Cc1ccc(NC(=O)c2ccc(C#CC3(O)CCCCC3)cc2)cc1C | -30% | -1% | 23µM* | i | 16µM* | -9%
COc1ccc(-c2ccc(CCC(=O)O)o2)cc1 | -9% | -2% | 21µM* | ? | ? | -15%
C/C(=N/NC(=O)c1ccc(Br)o1)c1cccc(NC(=O)c2ccc(C)o2)c1 | -21% | 8% | 16µM* | i | 21µM* | 5%
COc1ccc(C(c2nnnn2C2CCCC2)N2CCC(C)CC2)cc1 (stereo not drawn) | -11% | -5% | ? | i | 23µM* | 4%
O=S(=O)(c1ccc(-n2cnnn2)cc1)N1CCN(c2cccc(Cl)c2)CC1 | -7% | -9% | -10% | nt | -10% | nt
C=CCOc1ccc(/C=N/NC(=O)c2cc3c(OC)cc(OC)cc3[nH]2)cc1 | -18% | -30% | ? | i | 26µM* | -1%
Cn1cccc1Cc1nnc(SCC(=O)NCc2ccccc2)n1-c1ccc(F)cc1 | -23% | 1% | 16µM* | i | ? | 3%
O=C(Nc1ccc(F)c(Cl)c1)c1csc([C@H]2C[C@H](O)[C@@H](CO)O2)n1 | 3% | 9% | 21µM* | i | ? | 30%
C/C(=C/CCC(C)(O)C1CC[C@@]2(C)[C@@H]3CC=C4[C@@H](CC[C@H](O[C@H]5O[C@@H](CO)[C@H](O)[C@@H](O)[C@@H]5O)C4(C)C)[C@]3(C)C(=O)C[C@]12C)CO[C@@H]1O[C@H](CO)[C@@H](O)[C@H](O)[C@H]1O (stereo partly drawn) | -5% | 7% | 7% | i | 5% | 7%
COc1cccc(C(=O)Nc2ccc(C(=O)c3ccccc3)cc2)c1 | -20% | -9% | -19% | ? | 16µM* | nt
COc1ccc(CCn2nnc3ccccc3c2=O)cc1OC | 1% | 1% | -24% | ? | ? | nt
Cc1cc(Cl)ccc1OCC(=O)NNC(=O)c1cnccn1 | -6% | -6% | 10µM* | ? | 23µM* | ?
CC(=NNc1ccccc1)C(C)=NNc1ccccc1 | 9% | 12% | -5% | i | -8% | 4%

High-throughput results: PubChem, National Center for Advancing Translational Sciences (NCATS)
